# Sampled rows, rich in hits. Any-hit rate of the full collection: about 9.5%.
# Pf growth 96h: Primary qHTS for delayed death inhibitors of the malarial parasite plastid, 96 hour incubation | 320,000 compounds, 6.9% hits | P. falciparum luciferase reporter growth, 96 h | Potency, µM (titrated, usually from 28.7 µM), most hits filed as inhibitors | AID 504834, 2011
#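 P. falciparum expressing integrated firefly luciferase grown in erythrocytes (2% hematocrit, 0.05% parasitemia final) with compounds for 96 hours at 37 C, 5% CO2. Growth inhibition read as loss of luminescence after adding luciferase detection reagent.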
# NS1 function inh: qHTS Assay for Inhibitors of Influenza NS1 Protein Function | Potency, µM (doses to about 46.1 µM) | AID 2326, 2010 | 270,000 compounds, 0.4% hits; calls by dose curve; note: actives are rising curves; nearly all actives have a fitted effect of over 50% in size
#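 Read-out: OD600 growth recovery of NS1-expressing budding yeast. Cells grown overnight at 30C in -URA glucose medium, washed, resuspended and diluted 1:100 in 2% galactose assay medium, pH 6.0. Same strain lacking NS1 served as positive control.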
# Pf growth 48h: Primary qHTS for delayed death inhibitors of the malarial parasite plastid, 48 hour incubation. P. falciparum luciferase growth in erythrocytes, 48 h. Potency, µM (titrated, usually from 28.7 µM), most hits filed as inhibitors. 310,000 compounds, 5.9% hits. AID 504832, 2011
#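 In quantitative HTS format, infected erythrocytes bearing luciferase-reporter parasites were treated for a single generation at 37 C. Luminescence after adding detection reagent served as the growth measure.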
# RE007 growth inh: qHTS Assay for Inhibitors of the HIV-1 protein Vpr; S. pombe RE007 Vpr strain, BacTiter-Glo ATP luminescence, 24 h; Potency, µM (series often up to 92.2 µM), usual class: inhibitors; 360,000 compounds, 0.21% hits; AID 651644, 2012; active = well fitted falling curve with a large enough effect; inconclusive = small, poorly fitted or top-dose-only effect; inactive = no such curve, though single readings can be large or run the other way; note: nearly all actives have a fitted effect of over 50% in size
#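 Fission yeast RE007 carrying one integrated HIV-1 vpr copy, seeded at OD 0.01 in PMG+AL medium with 23 nL pinned compound. Grown 24 h at 30 degrees; viability read by BacTiter-Glo luminescence after 5 min.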
# SARS PLpro yeast: qHTS of Yeast-based Assay for SARS-CoV PLP | AID 485353, 2010 | Potency, µM (highest dose often 32.9 µM), actives largely listed as activators | S. cerevisiae expressing SARS-CoV PLpro, growth rescue | 330,000 compounds, 0.19% hits; calls by dose curve; note: nearly all actives have a fitted effect of over 55% in size
# Hits are given with their value; i = inactive; ? = inconclusive; nt = no result shown; [ ] = another dose, or the depositor's remark. Unless noted, calls come from the whole dose curve; as a rule, active = well fitted inhibition curve with a large enough effect; inconclusive = small, poorly fitted or top-dose-only effect, or another doubt; inactive = no such curve, though single readings can be large or run the other way.
SMILES,Pf growth 96h,NS1 function inh,Pf growth 48h,RE007 growth inh,SARS PLpro yeast
COCCNC(=O)CSc1nc(-c2ccccc2)c(-c2ccccc2)o1,nt,i,8.3µM,i,i
CCOC(=O)N1CCN(C(=O)C2CCN(Cc3ccc(O)c(OCC)c3)CC2)CC1,i,i,i,i,i
COc1cc(NCCCCCCCN)c2ncccc2c1,3.7µM,i,2.6µM,i,i
CC1CN(S(=O)(=O)c2cccc(C(=O)Nc3ccccc3N3CCOCC3)c2)CC(C)O1 (stereo unspecified),?,nt,13.1µM,i,i
C/C(=N\NC(=O)C1CC1c1ccccc1)c1cccc([N+](=O)[O-])c1 (stereo unspecified),8.3µM,i,i,i,i
COc1ccc(COC(=O)c2cccc(S(=O)(=O)N3CCN(C(C)=O)CC3)c2)cc1,i,nt,i,i,i
CC1=C(C(=O)N(C(C)C)C(C)C)CC(CC(=O)NC2CCCC2)C(=O)N1Cc1ccc(F)cc1 (stereo unspecified),nt,nt,nt,i,nt
CCN(CC)CCNc1c(C)cc(CO)c(Cl)c1C,nt,nt,nt,i,nt
Cc1cc(NC(=O)NC(=O)c2ccccc2)no1,?,i,i,i,i
CCN(CC)CCN(C(=O)c1ccc2c(c1)CCCC2)c1nc2c(C)cccc2s1,?,i,9.3µM,i,i
COc1ccccc1N=c1oc2cc(O)ccc2cc1C(N)=O,i,i,i,8.91µM,i
COc1cc(-c2nc(CCNC(=O)c3ccco3)cs2)cc(OC)c1OC,10µM,i,?,i,i
O=C(Nc1ccc(S(=O)(=O)NC2=NCCCCC2)cc1)c1cc(S(=O)(=O)N2CCOCC2)ccc1F,i,i,?,i,i
CC(C)n1cnc2c(NCc3ccccc3)nc(NCc3ccccc3)nc21,9.3µM,i,9.3µM,i,i
CC(=O)N1CCN(S(=O)(=O)c2cccc(C(=O)NNC(=O)COc3ccc(Cl)cc3C)c2)CC1,i,nt,?,i,i
COc1ccc(C(CNC(=O)c2cc3ccccc3cc2OC)N2CCCC2)cc1 (stereo unspecified),4.1µM,i,nt,i,i
O=C(O)C(c1ccccc1)C(O)c1ccc2c(c1)OCO2 (stereo unspecified),nt,nt,nt,i,nt
CC1CCCN(C(=O)c2ccc3c(=O)n4nc(Nc5ccccc5)sc4nc3c2)C1 (stereo unspecified),nt,nt,nt,i,nt
O=C1C2CCCCN2C(=O)N1CCN1CCN(c2cccc(Cl)c2)CC1 (stereo unspecified),nt,nt,nt,i,nt
CS(=O)(=O)Nc1ccc(-c2cnc3cccnn23)cc1,nt,nt,nt,i,nt
COc1ccc(OCC(=O)N2c3ccc(C)cc3C3CN(C)CCC32)cc1 (stereo unspecified),i,i,i,i,i
COc1ccccc1NC(=O)N(Cc1ccco1)Cc1cc2cccc(C)c2[nH]c1=O,13.1µM,i,?,i,i
O=P(O)(O)OP(=O)(O)OP(=O)(O)O,i,nt,i,nt,nt
CN(C(=O)CSc1nc2ccc(Cl)cc2[nH]1)C1CCS(=O)(=O)C1 (stereo unspecified),nt,nt,nt,i,i
Cc1cccc(NC(=O)N2CCCC(CNC(=O)c3ccccc3Cl)C2)c1C (stereo unspecified),?,i,i,i,i
SMILES,Pf growth 96h,NS1 function inh,Pf growth 48h,RE007 growth inh,SARS PLpro yeast
Cc1cc(=O)n2nc(N3CCC(C(=O)NCc4ccccc4Cl)CC3)sc2n1,11.7µM,i,?,i,i
Cc1ccc(/C=N\NC(=O)c2ccc3c(c2)OCO3)o1,1.3µM,i,i,i,i
O=C(CN1C(=O)c2cccnc2Oc2ccc(Cl)cc21)NCCCc1ccccc1,i,i,?,i,i
Cc1cccc(OCc2nn[nH]n2)c1C,i,i,i,i,i
S=C1NCc2cncnc2N1,nt,nt,nt,i[18.4 µM],nt
CCC1=C(OC(=O)N(CC)CC)N2C(=O)OC(=NCC(=O)OC)[C@]2(Cc2ccccc2)[C@H]2C1=CC[C@H]1C(=O)N(C)C(=O)[C@H]12,?,i,?,i,i
O=c1cc(N2CCN(c3ccc(F)cc3)CC2)[nH]c(=O)n1C1CCCCC1,i,i,i,i,i
COc1ccc(C(=O)N/C(N)=N/c2nc3ccccc3o2)cc1,?,i,i,i,i
C/C(=N\NC(=O)c1ccc(NS(=O)(=O)c2cccs2)cc1)c1ccncc1,i[5.75 µM],nt,i[5.75 µM],i,i
C/C(=N\NC(=O)COc1cccc(C)c1)c1ccc2ccccc2c1O,2.6µM,i,?,i,i
CCCC[C@@H](CNC)NC[C@H](Cc1ccc(O)cc1)NCCc1ccc(OCC)cc1,0.928µM,i,2.62µM,i,i
CCN(CC)C(=O)c1ccc(Nc2nnc(-c3ccc(O)cc3)c3ccccc23)cc1,i,i,?,i,i
CCOC(=O)C1CCN(c2c(NCc3ccc(C(=O)Nc4ccc(C)cc4)cc3)c(=O)c2=O)CC1,4.15µM,i,4.65µM,i,i
COc1ccc(N2CCN(S(=O)(=O)c3c(C)nc4sccn4c3=O)CC2)cc1,4.1µM,i,i,i,i
CCc1cccc(OCC(=O)Nc2cc(Cl)ccc2-n2cncn2)c1,?,nt,13µM,i,i
O=C(Nc1cccc2ccccc12)N1CCN(Cc2ccccc2)CC1,10µM,i,i,i,i
Cc1ccc(OCC(=O)NNC(=O)c2cc3ccccc3o2)cc1C,12µM,i,i,i,i
COc1ccccc1C(=O)C1CCCN(C(=O)c2snnc2C)C1 (stereo unspecified),i,i,?,i,i
COc1cccc(CN2CCNC(=O)C2CC(=O)NCC(C)(C)N2CCOCC2)c1OC (stereo unspecified),10µM,i,i,i,i
CCOC(=O)[C@@H](N)CS,i,nt,i,nt,nt
Cc1ccc(-n2ncc3c(N4CCC5(CC4)OCCO5)ncnc32)c(C)c1,5.22µM,i,nt,i,i
CC(C)=CCCC(C)CN1CCC(n2nccc2NC(=O)c2ccc3c(c2)OCO3)CC1 (stereo unspecified),?,i,10µM,i,i
COc1ccc(S(=O)(=O)N(C)C[C@@H]2OCc3cnnn3CCCC(=O)N([C@@H](C)CO)C[C@@H]2C)cc1,nt,nt,nt,i,nt
O=C(NCC1COc2ccccc2O1)c1ccc(Cl)c(S(=O)(=O)N2CCCC2)c1 (stereo unspecified),9.28µM,nt,9.28µM,i,i
CCOC(=O)c1ccc(N2C(=O)C(O)=C(C(C)=O)C2c2ccccc2)cc1 (stereo unspecified),i,i,i,i,i
Cc1ccc(C)c(Cn2c(CN(C)Cc3ccccc3)nc3c2c(=O)n(C)c(=O)n3C)c1,13µM,i,nt,i,i
COc1ccc(-n2nnnc2/C=C\Nc2ccccc2C(=O)c2ccccc2)cc1,8.3µM,i,?,i,i
O=C(Nc1ccc(Cl)c(Cl)c1)Nc1ccc([N+](=O)[O-])cn1,?,i,9.3µM,i,i
Clc1ccccc1N1CCN(Cc2c[nH]c3ccccc23)CC1,nt,nt,nt,i,nt
